Measurements: PubChem BioAssay (Tox21)
Inconclusive results are not listed. Calls of active or inactive are those of the source. Unless noted, the call rests on the fitted dose curve; in most records, active means well fitted curve in the direction sought with a large enough effect in the repeat runs; inconclusive means weak or mixed curves; inactive means no such curve, though single readings can be large; an effect the other way counts as inactive or inconclusive.

What was measured:
[1] = qHTS assay for small molecule agonists of the p53 signaling pathway (AID 651631; calls by dose curve; further: nearly all actives have a fitted effect of over 15% in size)
Summary of the method: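 Readout was fluorescence from the LiveBLAzer FRET substrate, applied for 2 h at room temperature after 16 h compound exposure at 37 °C. Cells were the p53RE-bla HCT-116 line, with beta-lactamase driven by p53 response elements.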

[2] = qHTS assay for small molecules that induce genotoxicity in human embryonic kidney cells expressing luciferase-tagged ATAD5 (AID 651632); further: nearly all actives have a fitted effect of over 15% in size
Summary of the method: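 HEK293T cells carrying a luciferase reporter tagged to ATAD5 were exposed to compound or DMSO vehicle for 16 hr at 37C, 5% CO2. Amplite was added, and after 30 min at room temperature luciferase activity was read as a marker of ATAD5 induction.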

[3] = qHTS assay for small molecule agonists of the p53 signaling pathway - cell viability (AID 651633; calls by dose curve; further: series mostly up to about 83 µM; nearly all actives have a fitted effect of over 30% in size)
Summary of the method: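 p53RE-bla cells, seeded at 4,000 per well and rested 5 h at 37 C/5% CO2, received compounds in DMSO for 16 h at 37 C. CellTiter-Glo was then added, and luminescence was read after 30 min at room temperature to gauge cytotoxicity.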

[4] = qHTS assay for small molecules that induce genotoxicity in human embryonic kidney cells expressing luciferase-tagged ATAD5 - cell viability (AID 651634; calls by dose curve; further: nearly all actives have a fitted effect of over 25% in size)
Summary of the method: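 HEK293T cells expressing luciferase-tagged ATAD5 were exposed to compound or DMSO for 15.5 hr at 37C, 5% CO2. Viability was then read as live-cell protease activity by CellTiter-Fluor fluorescence after 30 min at 37C.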

[5] = qHTS assay for small molecule disruptors of the mitochondrial membrane potential - cell viability (AID 720634; calls by dose curve;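 further: human HepG2 liver cancer cells; series mostly up to about 83 µM; nearly all actives have a fitted effect of over 20% in size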)
Summary of the method: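 HepG2 cells seeded overnight at 37 C, then exposed to compound or DMSO for 1 hr at 37 C, 5% CO2. m-MPI dye added, then CellTiter-Glo for 30 min at room temperature; viability read as ATP luminescence.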

[6] = qHTS assay to test for compound auto fluorescence at 590 nm (red) in HepG2 cells (AID 720674)
Summary of the method: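 Rose Bengal sodium served as the red fluorophore standard. HepG2 monolayers (overnight attachment, MEM with 10% FBS) were exposed to test compounds for 1 hr at 37 C and read at Ex 540/Em 590 nm.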

[7] = qHTS assay to test for compound auto fluorescence at 535 nm (green) in HepG2 cells (AID 720675)
[8] = qHTS assay to test for compound auto fluorescence at 460 nm (blue) in HEK293 cells (AID 720678)
Summary of the method: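 Blue-channel (Ex/Em 405/460 nm) intensity measured in HEK293 cultures after overnight compound exposure at 37C; signal expressed relative to triamterene. Cells plated 2,000 per well in 10% dialyzed FBS medium and allowed 4-5 hr to attach.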

[9] = qHTS assay to test for compound auto fluorescence at 590 nm (red) in HEK293 cells (AID 720679)
Summary of the method: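 Red-channel autofluorescence (Ex/Em 540/590 nm; Rose Bengal sodium reference) was measured after overnight 37C, 5% CO2 exposure of attached HEK293 cells, 2,000 per well in medium with 10% dialyzed FBS.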

[10] = qHTS assay to test for compound auto fluorescence at 535 nm (green) in HEK293 cells (AID 720680)
[11] = qHTS assay to test for compound auto fluorescence at 460 nm (blue) in HEK293 cell free culture (AID 720681)
Summary of the method: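 Test compounds were pinned into cell-free culture medium (DMEM with 10% FBS) and fluorescence was read directly at Ex/Em 405/460 nm. Signals were expressed as fluorescence equivalents of triamterene, with DMSO vehicle as control.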

[12] = qHTS assay to test for compound auto fluorescence at 535 nm (green) in HEK293 cell free culture (AID 720682)
Summary of the method: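 Compounds were pin-transferred into cell-free DMEM with 10% FBS, and green fluorescence was read at excitation 485 nm and emission 535 nm. Intensities were expressed as fluorescein-equivalent values.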

[13] = qHTS assay to test for compound auto fluorescence at 590 nm (red) in HEK293 cell free culture (AID 720683)
Summary of the method: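 Tox21 10K library compounds were pinned into cell-free DMEM with 10% FBS and fluorescence was read at excitation 540 nm. Activity is expressed as Rose Bengal sodium equivalency.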

[14] = qHTS assay to test for compound auto fluorescence at 590 nm (red) in HepG2 cell free culture (AID 720684)
Summary of the method: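 Measured in medium alone (MEM containing 10% FBS) following pintool addition of compound; emission at 590 nm with 540 nm excitation, referenced to Rose Bengal sodium.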

[15] = qHTS assay to test for compound auto fluorescence at 460 nm (blue) in HepG2 cell free culture (AID 720685)
Summary of the method: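 Compound (23 nL) or DMSO pinned into cell-free MEM with 10% FBS; blue fluorescence read at 405/460 nm excitation/emission, expressed as auto-fluorescence equivalency to triamterene.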

[16] = qHTS assay to test for compound auto fluorescence at 535 nm (green) in HepG2 cell free culture (AID 720686)
[17] = qHTS assay to test for compound auto fluorescence at 460 nm (blue) in HepG2 cells (AID 720687)
Summary of the method: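 Cells (2,000/well in MEM with 10% FBS) attached overnight at 37 C, then were exposed to compound or DMSO for 1 hr at 37 C, 5% CO2. Fluorescence read at Ex/Em 405/460 nm, expressed as triamterene-equivalent signal.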

[18] = target: Glucocorticoid receptor (Homo sapiens) (UniProt P04150); test: qHTS assay to identify small molecule antagonists of the glucocorticoid receptor (GR) signaling pathway (AID 720692; active means well fitted inhibition curve with a large enough effect in the signal ratio in the repeat runs, not every such curve was filed as active; the % refers to the signal ratio)
Summary of the method: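 GR-bla HeLa cells (beta-lactamase reporter under glucocorticoid response element) were pre-plated 4 h at 37 C, treated with compounds plus 5 nM dexamethasone (final) for 18 h, then read by LiveBLAzer B/G FRET fluorescence after 2 h.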

[19] = target: Glucocorticoid receptor (Homo sapiens) (UniProt P04150); test: qHTS assay to identify small molecule agonists of the glucocorticoid receptor (GR) signaling pathway (AID 720691; active means well fitted activation curve with a large enough effect in the signal ratio in the repeat runs, not every such curve was filed as active; the % refers to the signal ratio)
Summary of the method: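 GR-bla HeLa cells (beta-lactamase reporter under glucocorticoid response element) were plated 4 h at 37 C/5% CO2, given compounds in DMSO, and incubated 18 h at 37 C. LiveBLAzer B/G FRET substrate was added for 2 h at room temperature, then fluorescence intensity read.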

Measured: Potency

Glucocorticoid receptor (Homo sapiens), sequence (P04150 whole entry, looked up): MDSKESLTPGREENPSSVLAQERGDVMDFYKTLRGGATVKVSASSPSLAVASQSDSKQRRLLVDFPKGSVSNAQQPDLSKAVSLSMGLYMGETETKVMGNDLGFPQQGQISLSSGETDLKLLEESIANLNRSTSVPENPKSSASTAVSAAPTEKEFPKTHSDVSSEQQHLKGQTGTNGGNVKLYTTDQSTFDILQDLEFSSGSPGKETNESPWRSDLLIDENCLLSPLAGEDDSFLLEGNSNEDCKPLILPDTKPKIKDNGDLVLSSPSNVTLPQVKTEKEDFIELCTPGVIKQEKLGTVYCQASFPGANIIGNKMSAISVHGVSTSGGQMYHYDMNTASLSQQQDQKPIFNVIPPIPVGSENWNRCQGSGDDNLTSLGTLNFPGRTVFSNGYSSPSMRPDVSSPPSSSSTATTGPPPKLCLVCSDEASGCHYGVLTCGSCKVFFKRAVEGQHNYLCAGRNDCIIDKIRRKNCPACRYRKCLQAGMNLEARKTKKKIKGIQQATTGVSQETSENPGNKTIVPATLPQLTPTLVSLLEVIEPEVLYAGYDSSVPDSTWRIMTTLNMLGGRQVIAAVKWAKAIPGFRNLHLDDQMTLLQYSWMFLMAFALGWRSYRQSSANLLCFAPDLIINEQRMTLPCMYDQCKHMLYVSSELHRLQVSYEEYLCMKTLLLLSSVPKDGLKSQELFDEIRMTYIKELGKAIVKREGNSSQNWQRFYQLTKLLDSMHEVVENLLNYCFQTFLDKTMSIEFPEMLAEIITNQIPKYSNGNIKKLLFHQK

NNC(=O)c1cccnc1
inactive: [1] | [2] | [3] | [4] | [5] | [6] | [7] | [8] | [9] | [10] | [11] | [12] | [13] | [14] | [15] | [16] | [17]

Brc1ccccc1
inactive: [1] | [2] | [3] | [4] | [5] | [6] | [7] | [8] | [9] | [10] | [11] | [12] | [13] | [14] | [15] | [16] | [17] | [18]

C=CCC1([C@H](C)CCC)C(=O)NC(=O)NC1=O
inactive: [1] | [2] | [3] | [4] | [5] | [6] | [7] | [8] | [9] | [10] | [11] | [12] | [13] | [14] | [15] | [16] | [17] | [19] | [18]

Cn1sc(Cl)cc1=O
inactive: [1] | [2] | [3] | [4] | [5] | [6] | [7] | [8] | [9] | [10] | [11] | [12] | [13] | [14] | [15] | [16] | [17] | [18]

O=[N+]([O-])c1ccccc1CCl
inactive: [1] | [2] | [3] | [4] | [5] | [6] | [7] | [8] | [9] | [10] | [11] | [12] | [13] | [14] | [15] | [16] | [17] | [19] | [18]

CC(C)(CCl)C(=O)Cl
inactive: [1] | [2] | [3] | [4] | [5] | [6] | [7] | [8] | [9] | [10] | [11] | [12] | [13] | [14] | [15] | [16] | [17] | [19] | [18]

COC(=O)c1cncn1C(C)c1ccccc1 (stereo unspecified)
inactive: [1] | [2] | [3] | [4] | [5] | [6] | [7] | [8] | [9] | [10] | [11] | [12] | [13] | [14] | [15] | [16] | [17]

COc1cc(Cl)c(OC)cc1Cl
inactive: [1] | [2] | [3] | [4] | [5] | [6] | [7] | [8] | [9] | [10] | [11] | [12] | [13] | [14] | [15] | [16] | [17] | [19] | [18]
